Here are results for 18 molecules from PubChem BioAssay (NCI).

Structures are written as SMILES. Compounds without any hit were thinned out: in the full panel of roughly 83,000, 20% have a hit.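 Plates (96-well) were seeded with cells, treated with compound at one concentration, and incubated for 48 hours before percent growth was determined.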 Unmarked numbers belong to inactive results. Calls of active or inactive are those of the source. How the source made its calls: active means growth percent below 10; inactive means the rest.

Some test systems named below: T-47D breast; BT-549 breast; SW-620 colon; MCF7 breast; HCT-116 colon; HCC-2998 colon; KM12 colon; MDA-MB-435 melanoma.
Holding throughout (test): NCI-60 one-dose screen, 48 h (100 = growth as untreated, 0 = no growth, -100 = all killed)
What all share (details): 10 µM unless noted

As for `NC(=S)N/N=C/Cc1ccccc1`, the growth is 49.3% in the experiment on T-47D breast; 119% with BT-549 breast; 102% in the experiment on SW-620 colon; 21.5% in the experiment with MCF7 breast; 6.31% (active) in the experiment on HCT-116 colon; 113% with HCC-2998 colon. Besides, the growth in the experiment on KM12 colon was 107%.

For the molecule `Cc1ccc(Nc2nc(N)nc(CSCC(=O)NN)n2)cc1`, the growth in the experiment on T-47D breast was 102%; with MDA-MB-435 melanoma it was 94.3%; in the experiment with SW-620 colon it was 98.9%; in the experiment on MCF7 breast, 94.3%; with HCT-116 colon it was 103%; with HCC-2998 colon it was 109%. The growth in the experiment on KM12 colon is 98.1%.

`Cc1ccc(S(=O)(=O)NCC[C@@H]2C[C@H]2c2cc3ccccc3s2)cc1`: the growth in the experiment on T-47D breast is 77.9%; in the experiment on MDA-MB-435 melanoma, 104%; with SW-620 colon, 103%; in the experiment with MCF7 breast, 93.7%; in the experiment with HCT-116 colon, 93.8%; in the experiment with HCC-2998 colon it was 106%. Further, in the experiment with KM12 colon, the growth is 96.1%.

`Cc1ccc(S(=O)(=O)N/N=C\c2cc(Cl)ccc2O)cc1`: the growth was 86% in the experiment on T-47D breast; 91.7% in the experiment with BT-549 breast; 81.4% in the experiment with SW-620 colon; 82.6% in the experiment with MCF7 breast; 48.2% in the experiment on HCT-116 colon; 108% in the experiment on KM12 colon.

With `COC(=O)[C@]12CC[C@@H](C)[C@H](C)[C@@H]1C1=CC[C@@H]3[C@@]4(C)C(C=O)=C[C@@](C)(COC(C)=O)[C@@H]4[C@H](O)C[C@@]3(C)[C@]1(C)CC2`, the growth was -18.5% (active) in the experiment on T-47D breast; -24.3% (active) with MDA-MB-435 melanoma; -59.4% (active) with SW-620 colon; -11.7% (active) in the experiment with MCF7 breast; -76.8% (active) in the experiment with HCT-116 colon; -71% (active) in the experiment with HCC-2998 colon. Further, in the experiment with KM12 colon, the growth was -27.5% (active).

Take `O=C1CCC2=C3C4CCCCC4C(=O)C4CCCC(OC2C1)C34` (stereo not drawn): the growth is 46.4% with T-47D breast; 7.09% (active) in the experiment on BT-549 breast; 4.34% (active) in the experiment on SW-620 colon; 12.8% with MCF7 breast; -7.43% (active) with HCT-116 colon; -2.73% (active) with KM12 colon.

In the case of `C[C@]12CC[C@@H]3c4cc(OC(F)F)c(O)cc4CC[C@H]3[C@@H]1CC[C@@H]2OS(N)(=O)=O`, the growth in the experiment with T-47D breast was 47%; with BT-549 breast, 67.7%; in the experiment on SW-620 colon it was 31.2%; with MCF7 breast, 24.2%; in the experiment with HCT-116 colon it was 29.8%; in the experiment on HCC-2998 colon it was 47.5%. The growth in the experiment on KM12 colon is 18.9%.

As to `COc1cccc(-c2nn(-c3ccccc3)cc2-c2ccnc(NCCCNC(=O)Nc3ccc(Cl)c(Cl)c3)c2)c1`, the growth in the experiment on T-47D breast is -15% (active); in the experiment on BT-549 breast, 7.49% (active); with SW-620 colon, 12%; with MCF7 breast, 5.21% (active); in the experiment with HCT-116 colon, 2.97% (active); in the experiment on HCC-2998 colon, -61.8% (active). For the same molecule, in the experiment with KM12 colon, the growth was -13.4% (active).

For the molecule `NNC(=O)c1nc(N)n(-c2ccc(S(N)(=O)=O)cc2)n1`, the growth with T-47D breast is 93.5%; with BT-549 breast, 92.7%; with MCF7 breast, 102%; with HCT-116 colon, 95.3%; with KM12 colon, 95.5%.

As to `COc1ccc(NC(=O)CSc2nnc(-c3cc(-c4ccccc4)nc4ccccc34)n2-c2ccccc2)cc1`, the growth in the experiment with T-47D breast was 78.4%; in the experiment with MDA-MB-435 melanoma it was 99.2%; in the experiment on SW-620 colon, 101%; with MCF7 breast, 89.1%; with HCT-116 colon, 92.6%; in the experiment with HCC-2998 colon, 107%.

For the molecule `N#Cc1c(N)nc2c(C#N)c(NC(=O)c3ccccc3)nn2c1-c1ccccc1`, the growth with T-47D breast was 68.2%; in the experiment on MDA-MB-435 melanoma, 96.7%; in the experiment with SW-620 colon, 103%; with MCF7 breast it was 75.8%; in the experiment with HCT-116 colon, 92.7%; in the experiment on HCC-2998 colon, 103%. The growth with KM12 colon was 95.7%.

Turning to `NS(=O)(=O)c1ccc(-n2nc(C(=O)N/N=C\c3ccc(F)cc3)cc2-c2ccc(Cl)cc2)cc1`, the growth with T-47D breast is 79.5%; with MDA-MB-435 melanoma it was 94.3%; with SW-620 colon, 95.8%; in the experiment on MCF7 breast, 81.3%; in the experiment on HCT-116 colon, 98%; in the experiment with HCC-2998 colon it was 98%.

For the molecule `O=C(Nc1cccc2c(O)c(N=Nc3ccc(S(=O)(=O)Nc4nccs4)cc3)cc(N=Nc3ccc(S(=O)(=O)Nc4nccs4)cc3)c12)C(Cl)Cl`, the growth in the experiment with T-47D breast is 88.3%; in the experiment on BT-549 breast, 87.3%; in the experiment on SW-620 colon it was 42%; in the experiment on MCF7 breast, 57.8%; in the experiment with HCT-116 colon it was 71.8%; with HCC-2998 colon it was 107%. For the same molecule, the growth in the experiment on KM12 colon was 59%.

As for `C[C@@H]1N=C(c2ccc3ccccc3n2)Nc2nc3ccccn3c2C1=O`, the growth with T-47D breast was 90.2%; in the experiment on MDA-MB-435 melanoma, 104%; in the experiment with SW-620 colon it was 99%; in the experiment with MCF7 breast it was 76.7%; in the experiment with HCT-116 colon, 95.5%; with HCC-2998 colon, 101%. For the same molecule, the growth with KM12 colon was 95.3%.

Regarding `CCOC(CN=Cc1cc(C)c2[nH]c3ccccc3c2c1C)OCC`, the growth with T-47D breast is 94.4%; with BT-549 breast, 83.2%; in the experiment with SW-620 colon, 99.1%; in the experiment on MCF7 breast, 88.9%; in the experiment on HCT-116 colon, 94.4%; with HCC-2998 colon it was 113%. Also, the growth with KM12 colon is 106%.

Take `COc1ccc(Cl)cc1NC(=O)C(Br)C(Br)C(=O)O` (stereo not drawn): the growth with T-47D breast is 19.9%; with MDA-MB-435 melanoma, 34.2%; in the experiment on SW-620 colon it was 8.71% (active); with MCF7 breast, 23.8%; in the experiment with HCT-116 colon, 8.19% (active); in the experiment on HCC-2998 colon, 38.6%. Moreover, the growth in the experiment on KM12 colon was 83.2%.

`N[C@@H](CCCCNCC(=O)O)C(=O)O`: the growth in the experiment with T-47D breast was 96.9%; in the experiment with BT-549 breast, 111%; with MCF7 breast it was 105%; in the experiment with HCT-116 colon, 106%; with HCC-2998 colon, 103%; in the experiment on KM12 colon, 101%.

In the case of `N#CCN1C(=O)C2C3=C(CCCC3)SC2N=C1CN1CCCC1` (stereo not drawn), the growth with T-47D breast was 97.2%; with MDA-MB-435 melanoma, 105%; in the experiment on SW-620 colon, 95.3%; with MCF7 breast, 109%; with HCT-116 colon it was 94.2%; in the experiment with HCC-2998 colon, 96.9%.
